# Measured values as given in article PMC11062922 (Nature Chemical Biology, 2023).
# Like-named read-outs stand apart in the source and are kept apart here.
# What was measured:
# AAK1 = test system: AAK1; set-up: species or system human, MV4-11 + K-562 + COLO205 + SK-N-BE2 + OVCAR-8; conditions: read-out: apparent Kd, n = 1
# CLK1 = test system: CLK1; set-up: species or system human, MV4-11 + K-562 + COLO205 + SK-N-BE2 + OVCAR-8; conditions: read-out: apparent Kd, compound concentrations: 100 nM and 1000 nM (sheet 'Samples'), n = 1
# CLK4 = test system: CLK4; set-up: species or system human, MV4-11 + K-562 + COLO205 + SK-N-BE2 + OVCAR-8; conditions: read-out: apparent Kd, compound concentrations: 100 nM and 1000 nM (sheet 'Samples'), n = 1
# CSNK2A1;CSNK2A3 = test system: CSNK2A1;CSNK2A3; set-up: species or system human, MV4-11 + K-562 + COLO205 + SK-N-BE2 + OVCAR-8; conditions: read-out: apparent Kd, compound concentrations: 100 nM and 1000 nM (sheet 'Samples'), n = 1
# CSNK2A2 = test system: CSNK2A2; set-up: species or system human, MV4-11 + K-562 + COLO205 + SK-N-BE2 + OVCAR-8; conditions: read-out: apparent Kd, compound concentrations: 100 nM and 1000 nM (sheet 'Samples'), n = 1
# FLT3 = test system: FLT3; set-up: species or system human, MV4-11 + K-562 + COLO205 + SK-N-BE2 + OVCAR-8; conditions: read-out: apparent Kd, compound concentrations: 100 nM and 1000 nM (sheet 'Samples'), n = 1
# Q6ZSR9 = Q6ZSR9 (human, UniProt Q6ZSR9); set-up: species or system MV4-11 + K-562 + COLO205 + SK-N-BE2 + OVCAR-8; conditions: read-out: apparent Kd, n = 1
# Q6ZSR9, sequence (Q6ZSR9 whole entry, looked up): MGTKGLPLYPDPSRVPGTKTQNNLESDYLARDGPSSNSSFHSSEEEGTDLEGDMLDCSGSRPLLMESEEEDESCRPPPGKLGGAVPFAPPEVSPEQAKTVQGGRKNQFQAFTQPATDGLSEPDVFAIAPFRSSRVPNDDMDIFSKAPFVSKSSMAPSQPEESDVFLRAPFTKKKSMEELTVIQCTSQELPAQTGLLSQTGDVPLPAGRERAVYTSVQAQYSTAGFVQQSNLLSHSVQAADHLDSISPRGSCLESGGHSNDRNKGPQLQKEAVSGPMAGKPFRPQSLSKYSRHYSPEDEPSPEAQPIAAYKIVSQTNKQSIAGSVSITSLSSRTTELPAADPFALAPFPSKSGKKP
# BMP2K = test system: BMP2K; set-up: species or system human, MV4-11 + K-562 + COLO205 + SK-N-BE2 + OVCAR-8; conditions: read-out: apparent Kd, n = 1
# GSK3A = test system: GSK3A; set-up: species or system human, MV4-11 + K-562 + COLO205 + SK-N-BE2 + OVCAR-8; conditions: read-out: apparent Kd, n = 1
# GSK3B = test system: GSK3B; set-up: species or system human, MV4-11 + K-562 + COLO205 + SK-N-BE2 + OVCAR-8; conditions: read-out: apparent Kd, n = 1
# MELK = test system: MELK; set-up: species or system human, MV4-11 + K-562 + COLO205 + SK-N-BE2 + OVCAR-8; conditions: read-out: apparent Kd, n = 1
# PAK4 = test system: PAK4; set-up: species or system human, MV4-11 + K-562 + COLO205 + SK-N-BE2 + OVCAR-8; conditions: read-out: apparent Kd, n = 1
# PKN1 = test system: PKN1; set-up: species or system human, MV4-11 + K-562 + COLO205 + SK-N-BE2 + OVCAR-8; conditions: read-out: apparent Kd; compound concentrations:100 nM and 1000 nM (sheet 'Samples'); n = 1
# PKN3 = test system: PKN3; set-up: species or system human, MV4-11 + K-562 + COLO205 + SK-N-BE2 + OVCAR-8; conditions: read-out: apparent Kd; compound concentrations:100 nM and 1000 nM (sheet 'Samples'); n = 1
# RET = test system: RET; set-up: species or system human, MV4-11 + K-562 + COLO205 + SK-N-BE2 + OVCAR-8; conditions: read-out: apparent Kd, n = 1
# GAK = test system: GAK; set-up: species or system human, MV4-11 + K-562 + COLO205 + SK-N-BE2 + OVCAR-8; conditions: read-out: apparent Kd; compound concentrations: 100 nM and 1000 nM (sheet 'Samples'), CATDS: 2.4779459392996701E-2; n = 1
# NUAK1 = test system: NUAK1; set-up: species or system human, MV4-11 + K-562 + COLO205 + SK-N-BE2 + OVCAR-8; conditions: read-out: apparent Kd; compound concentrations: 100 nM and 1000 nM (sheet 'Samples'), CATDS: 0.165743265872908; n = 1
# SIK2 = test system: SIK2; set-up: species or system human, MV4-11 + K-562 + COLO205 + SK-N-BE2 + OVCAR-8; conditions: read-out: apparent Kd; compound concentrations: 100 nM and 1000 nM (sheet 'Samples'), CATDS: 2.5744963506260699E-2; n = 1
# [1] = compound concentrations:100 nM and 1000 nM (sheet 'Samples')
structure (smiles),measurement,setting,value
O=C1N=C(NCCCc2ccccc2)S/C1=C\c1ccc2ncccc2c1 [RO4493941-000],potency estimated from few doses,"AAK1; compound concentrations: 100 nM and 1000 nM (sheet 'Samples'), CATDS: 6.7611203009870793E-2",1120 nM
same,potency estimated from few doses,CLK1; CATDS: 8.49411754848379E-2,528 nM
same,potency estimated from few doses,CLK4; CATDS: 0.15877377246004401,105 nM
same,potency estimated from few doses,CSNK2A1;CSNK2A3; CATDS: 0.35522502931524602,22 nM
same,potency estimated from few doses,CSNK2A2; CATDS: 0.347313618598384,22.8 nM
same,potency estimated from few doses,FLT3; CATDS: 7.0899563785954994E-2,945 nM
same,potency estimated from few doses,"Q6ZSR9; compound concentrations: 100 nM and 1000 nM (sheet 'Samples'), CATDS: 7.1931032695021699E-2",898 nM
O=C1N=C(NCc2cccs2)O/C1=C\c1ccc2ncccc2c1 [RO4624208-000],potency estimated from few doses,"AAK1; compound concentrations: 100 nM and 1000 nM (sheet 'Samples'), CATDS: 0.10731748351682301",135 nM
same,potency estimated from few doses,"BMP2K; compound concentrations: 100 nM and 1000 nM (sheet 'Samples'), CATDS: 4.6084247955460698E-2",1920 nM
same,potency estimated from few doses,CLK1; CATDS: 0.227495449578137,23.7 nM
same,potency estimated from few doses,CLK4; CATDS: 0.59916054369274396,4.27 nM
same,potency estimated from few doses,CSNK2A1;CSNK2A3; CATDS: 6.2614032961525998E-2,629 nM
same,potency estimated from few doses,CSNK2A2; CATDS: 6.3902524713508005E-2,590 nM
same,potency estimated from few doses,"Q6ZSR9; compound concentrations: 100 nM and 1000 nM (sheet 'Samples'), CATDS: 0.11947964791327",103 nM
CCn1c(-c2nonc2N)nc2c(C#CC(C)(C)O)nc(O[C@@H](CN)c3ccccc3)cc21.O=C(O)C(F)(F)F [GSK1007102B],potency estimated from few doses,AAK1; [1],67.3 nM
same,potency estimated from few doses,BMP2K; [1],355 nM
same,potency estimated from few doses,GSK3A; [1],46.1 nM
same,potency estimated from few doses,GSK3B; [1],40.5 nM
same,potency estimated from few doses,MELK; [1],1040 nM
same,potency estimated from few doses,PAK4; [1],39.8 nM
same,potency estimated from few doses,PKN1,37.6 nM
same,potency estimated from few doses,PKN3,2.06 nM
same,potency estimated from few doses,Q6ZSR9; [1],111 nM
same,potency estimated from few doses,RET; [1],1250 nM
CNCC#Cc1c(F)ccc2c1/C(=C/c1[nH]ccc1OC)C(=O)N2.Cl [RO0281601-001],potency estimated from few doses,"AAK1; compound concentrations: 100 nM and 1000 nM (sheet 'Samples'), CATDS: 7.8599709029845199E-2",81.9 nM
same,potency estimated from few doses,"BMP2K; compound concentrations: 100 nM and 1000 nM (sheet 'Samples'), CATDS: 0.12287640268831",36.8 nM
same,potency estimated from few doses,CSNK2A1;CSNK2A3; CATDS: 2.36611103564075E-2,1450 nM
same,potency estimated from few doses,CSNK2A2; CATDS: 2.8196939656964501E-2,832 nM
same,potency estimated from few doses,FLT3; CATDS: 6.9218069305552701E-2,105 nM
same,potency estimated from few doses,GAK,1240 nM
same,potency estimated from few doses,"GSK3A; compound concentrations: 100 nM and 1000 nM (sheet 'Samples'), CATDS: 3.3017253821498199E-2",543 nM
same,potency estimated from few doses,"GSK3B; compound concentrations: 100 nM and 1000 nM (sheet 'Samples'), CATDS: 2.9733635165772199E-2",717 nM
same,potency estimated from few doses,"MELK; compound concentrations: 100 nM and 1000 nM (sheet 'Samples'), CATDS: 2.1569826245294601E-2",2070 nM
same,potency estimated from few doses,NUAK1,22.7 nM
same,potency estimated from few doses,"PAK4; compound concentrations: 100 nM and 1000 nM (sheet 'Samples'), CATDS: 2.65611791576283E-2",993 nM
same,potency estimated from few doses,"Q6ZSR9; compound concentrations: 100 nM and 1000 nM (sheet 'Samples'), CATDS: 7.9611520405697994E-2",79.9 nM
same,potency estimated from few doses,"RET; compound concentrations: 100 nM and 1000 nM (sheet 'Samples'), CATDS: 3.1274331482211301E-2",625 nM
same,potency estimated from few doses,SIK2,1090 nM
